VHR inh abs: DUSP3 (human) phosphatase inhibition | recombinant VHR phosphatase, pNPP absorbance | inhibition, % at 13.3 µM | 0.52% of 290,000 active | AID 1654; in the data active = inhibition above about 50%
Target sequence (P51452 whole entry, looked up): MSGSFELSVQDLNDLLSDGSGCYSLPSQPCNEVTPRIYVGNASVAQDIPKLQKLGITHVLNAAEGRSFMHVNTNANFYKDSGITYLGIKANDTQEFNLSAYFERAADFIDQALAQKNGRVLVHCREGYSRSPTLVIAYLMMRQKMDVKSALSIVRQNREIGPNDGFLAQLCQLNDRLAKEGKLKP
PrPC surface inh: cell surface PrPC inhibition, primary TR-FRET screen; 0.43% of 370,000 active; AID 720596; inhibition, % at 13.8 µM; TR-FRET read-out; P04156; in the data active = inhibition above about 24%; also: 0% = median of the test wells and 100% = reference compound wells
TcdB GH inh: TcdB glycohydrolase inhibition. TcdB glycohydrolase enzymatic assay, plate reader. inhibition, % at 9.99 µM. 0.24% of 350,000 active. AID 652162; in the data active = inhibition above about 10%
Numbers without * were called inactive; x = no result given. An excerpt weighted towards active compounds, which were near 0.82% of everything screened.

SMILES	VHR inh abs	PrPC surface inh	TcdB GH inh
O=C(C[C@@H]1CC[C@H](NS(=O)(=O)c2ccc(F)cc2)[C@@H](CO)O1)NC1CCCCC1	x	x	-1.7
O=C([C@@H]1[C@@H](CO)[C@@H]2Cn3c(cccc3=O)[C@H]1N2C(=O)CC1CC1)N1CCc2ccccc2C1	x	x	0.0
O=C(NCCc1cn2ccccc2n1)c1cc(COc2c(F)cccc2F)on1	30.5	-2.1	0.8
CCN1/C(=C2\SC(=S)N(Cc3ccccc3)C2=O)Sc2ccccc21	32.8	3.4	0.7
C=CCn1c(-c2ccc(S(=O)(=O)N3CCOCC3)cc2)csc1=Nc1ccccc1	24.6	0.0	x
CO[C@@H]1CN(C)C(=O)c2cc(NC(=O)C3CCCC3)ccc2OC[C@@H](C)N(C(=O)c2ccccc2)C[C@H]1C	x	x	0.7
C[C@@H]1CCCCO[C@@H](CN(C)Cc2ccccc2)[C@@H](C)CN([C@H](C)CO)C(=O)c2cc(NC(=O)c3ccncc3)ccc2O1	x	x	1.9
CCCC#Cc1ccc2c(c1)O[C@@H](CN(C)C(=O)CC1CC1)[C@H](C)CN([C@H](C)CO)S2(=O)=O	x	x	1.2
O=C(CNC(=O)c1cccc(F)c1)OCC(=O)N1CCCCC1	50.8*	-0.5	x
COc1cc(/C=N/NC(=O)c2c(C)nc3ccc(Cl)cn23)cc(OC)c1OC	28.4	5.4	13.3*
CC(C)C1(c2ccsc2)NC(=O)NC1=O (configuration not stated)	x	6.3	0.9
COc1ccc(S(=O)(=O)N(C)C[C@@H]2OCCCC[C@H](C)Oc3ccc(NC(=O)Nc4c(C)noc4C)cc3C(=O)N([C@@H](C)CO)C[C@H]2C)cc1	x	x	0.4
C[C@@H]1CN([C@@H](C)CO)C(=O)c2cccc(NC(=O)c3cnccn3)c2O[C@@H]1CN(C)C(=O)Nc1ccc(C(F)(F)F)cc1	x	x	1.0
O=C(CCc1cn2ccccc2n1)NC1CCCc2c1cnn2-c1ccccc1F (configuration not stated)	50.2*	4.8	0.1
C[C@H]1CCC/C=C/[C@@H]2C[C@H](O)C[C@H]2[C@H](O)[C@H](S(=O)c2ccc(O)cc2)CC(=O)O1 (some centres not stated)	x	88.9*	2.4
CCC(=O)N[C@H]1C=C[C@H](CC(=O)NCCN2CCCCC2)O[C@@H]1CO	x	x	-0.4
O=C(NCCO)C(=O)NCC1CCCN1S(=O)(=O)c1cccs1 (configuration not stated)	x	3.3	2.0
CN(C)CC(=O)N1CC[C@@H]2[C@H]1c1cc(-c3ccccc3)ccc1N(C)[C@H]2CO	x	x	12.4*
COc1ccc(CC(=O)NNC(=S)NC(=O)c2cccnc2)cc1	17.0	9.6	14.8*
COc1ccc(C=NNC(=S)Nc2ccc(F)cc2)cc1OC	x	-9.6	9.1
Cc1ccc(C)c(NC(=O)c2cc(=O)c3ccccc3o2)c1	-2.8	-11.6	x
CC1CCN(CCCn2c(=S)[nH]c3c(sc4ccccc43)c2=O)CC1	2.8	-1.9	11.5*
CCCCNC(=O)C1CCN(S(=O)(=O)N2CCOCC2)CC1	34.0	0.4	10.3*
C=CCNC(=O)C1CCN(c2ccc(S(=O)(=O)N3CCOCC3)cc2Cl)CC1	15.8	11.0	1.3
COc1ccccc1CNC(=O)CN(c1ccc(C)cc1)S(=O)(=O)c1c(C)noc1C	1.6	-1.8	1.5
SMILES	VHR inh abs	PrPC surface inh	TcdB GH inh
CN(C)/C=C(\C#N)C(=O)Nc1ccc(O)cc1F	22.0	4.0	18.9*
O=C([C@H]1[C@H](CO)[C@H]2Cn3c(cccc3=O)[C@H]2N1C(=O)CC1CC1)N1CCCCC1	x	x	1.0
COc1ccc(S(=O)(=O)N2CCN(C(=O)c3cccs3)CC2)cc1	21.3	3.6	x
O=C(O)c1ccc(-n2nnc3ccccc32)c([N+](=O)[O-])c1	20.3	-14.2	13.6*
Cc1nc2scc(-c3cccs3)c2c(=O)[nH]1	54.7*	-9.7	x
COc1cc(Cc2ccc(N)c(OC)c2)ccc1N	-14.2	12.4	14.6*
COc1cccc(NS(=O)(=O)c2ccc3c(c2)CCN3C(C)=O)c1	37.7	15.9	0.8
C[C@@H]1CN([C@H](C)CO)C(=O)Cc2cc(NS(=O)(=O)c3ccc(F)cc3)ccc2O[C@H]1CN(C)S(=O)(=O)c1ccccc1	x	x	-0.1
O=C(C[C@@H]1C[C@H]2c3cc(NC(=O)c4cccnc4)ccc3O[C@H]2[C@H](CO)O1)NCCc1ccccc1	x	x	0.7
O=c1ccc2cc(O)c(O)cc2o1	0.9	6.2	13.2*
Cc1ccc(S(=O)(=O)Nc2cccc3c2O[C@@H](CN(C)S(=O)(=O)c2ccc(Cl)cc2)[C@H](C)CN([C@@H](C)CO)C3=O)cc1	x	x	0.0
NC(=O)C1(N2CCCCC2)CCN(C(=O)c2ccccc2)CC1	25.0	-7.0	0.6
S=C(NCCc1ccccc1)Nc1ncccn1	x	-7.4	10.6*
C[C@@H]1CN([C@H](C)CO)C(=O)Cc2cc(NC(=O)CCN3CCOCC3)ccc2O[C@H]1CN(C)S(C)(=O)=O	x	x	-1.4
O=C(NCCN1CCCC1)c1ccc(Cn2c(=S)[nH]c3cc4c(cc3c2=O)OCO4)cc1	28.6	-4.0	x
C1CCN(c2nc(N3CCCC3)nc(N3CCNCC3)n2)C1	8.2	x	x
CCN1CCN(C(=O)CN2C(=O)COc3ccc(S(=O)(=O)N4CCOCC4)cc32)CC1	56.8*	-0.8	0.5
CCN1CCN(C(c2ccc(OC)cc2)c2nnnn2Cc2ccc3c(c2)OCO3)CC1 (configuration not stated)	6.9	-4.9	-0.5
S=C(NCc1ccccc1)Nc1ccncc1	52.8*	7.2	0.8
Cn1c(=O)c2[nH]c(CCC3CCCC3)nc2n(C)c1=O	x	-3.6	1.5
C[C@@H]1CN([C@@H](C)CO)C(=O)c2cc(NS(=O)(=O)c3ccc(Cl)cc3)ccc2O[C@@H](C)CCCCO[C@H]1CN(C)Cc1ccc(C(=O)O)cc1	x	x	-0.5
O=C(NCc1cccc(F)c1)[C@@H]1[C@@H](CO)[C@@H]2Cn3c(ccc(-c4ccncc4)c3=O)[C@H]1N2CC1CC1	x	x	0.8
COc1ccc(/C=N/NC(=O)c2c(C)nc3ccc(Cl)cn23)cc1OC	10.0	-3.3	0.7
O=C(CCCCCn1c(=S)[nH]c2ccc(Br)cc2c1=O)NCC1CCCO1 (configuration not stated)	15.8	-0.9	x
O=C(C[C@H]1C[C@@H]2c3cc(NS(=O)(=O)c4ccc(F)cc4)ccc3O[C@@H]2[C@H](CO)O1)NCc1ccccn1	x	x	-0.4
SMILES	VHR inh abs	PrPC surface inh	TcdB GH inh
C[C@@H]1CCCCO[C@H](CN(C)C(=O)NC2CCCCC2)[C@H](C)CN([C@H](C)CO)C(=O)c2cc(NC(=O)C3CCCCC3)ccc2O1	x	x	0.7
CCOc1ccccc1NC(=O)Nc1ccccn1	17.5	-5.4	0.7
CCOc1ccc(/C=N/NC(=O)CN2CCCCC2)cc1OCC	53.9*	-2.6	1.9
COc1ccc(S(=O)(=O)N2CCc3ccccc3C2)cc1	51.4*	5.2	-1.1
CCC(C)NC(=O)CN1C(=O)COc2ccc(S(=O)(=O)N3CCOCC3)cc21 (configuration not stated)	-9.1	8.8	-4.7
COc1ccc(/C=C(\C#N)C(=O)Nc2ccccn2)cc1	x	2.6	0.7
Cc1ccc(NC(=O)c2cc(=O)c3ccccc3o2)c(C)c1	57.9*	-3.0	-0.5
O=C(CN1C(=O)COc2ccccc21)N1CCCC1	55.5*	-11.9	-0.6
C[C@@H]1CCCCO[C@H](CN(C)C(=O)NC2CCCCC2)[C@H](C)CN([C@@H](C)CO)C(=O)c2cc(NS(=O)(=O)c3ccc(F)cc3)ccc2O1	x	x	-0.9
COc1ccc(S(=O)(=O)N(C)C[C@H]2OCCCC[C@@H](C)Oc3ccc(NS(C)(=O)=O)cc3C(=O)N([C@@H](C)CO)C[C@@H]2C)cc1	x	x	0.1
CC(=O)c1ccc(NC(=S)N2CCN(CCN3C(=O)c4cccc5cccc(c45)C3=O)CC2)cc1	55.4*	-4.9	-0.8

From PubChem
